# From PubChem
# In the library only some 7.3% were active in any assay of this set; here they are far more common.
# ELG1 genotoxic: genotoxicity induction in ELG1-luciferase HEK293T cells | Potency, µM (doses to about 46 µM), for inactives: at the top dose activity change, positive = activation, actives largely listed as activators | 1.3% of 330,000 active | HEK293T ELG1-luciferase reporter, luminescence, 16 h | AID 504466; also: % of control where 0% means no effect; nearly all actives have a fitted effect of over 60% in size
#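 ELG1-luciferase HEK293T cells, 2,000/well; compound pinned in; 16 hr, 37 °C, 5% CO2; ONE-Glo, 30 min RT; luminescence on CCD imager.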
# Rab9 prom act: Rab9 promoter activation; Huh7 Rab9 promoter-luciferase reporter, luminescence, 24 h; Potency, µM (top dose mostly 9.22 µM), without a hit: at the highest dose activation, negative = inhibition, hits mostly activators; 2.8% of 320,000 active; also: % of control where 0% means no effect; nearly all actives have a fitted effect of over 60% in size
#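 Luminescence read-out: Huh7 cells stably expressing Rab9-luciferase, treated 24 h with compound at 37 °C, then lysed with luciferase reagent for 10 min at ambient before reading.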
# KinaseGlo FLuc: blocks Kinase-Glo luciferase, a counter-screen artifact | Q27757 | Kinase-Glo luciferase, ATP luminescence, 8 min | Potency, µM (doses to about 38.3 µM), inactives show at the top dose activity change, negative = inhibition, most hits filed as inhibitors | 0.28% of 200,000 active; also: % is scaled to controls: 0 for no effect and ±100 for the full control effect; nearly all actives have a fitted effect of over 60% in size
#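 Luminescence was the read-out, taken after 8-minute incubation at ambient temperature. Luciferase turned over luciferin with 10 uM ATP in imidazole pH 7.2 buffer containing KCl, MgCl2, Tween 20 and BSA.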
# FLuc modulator: firefly luciferase modulation, counter-screen for miR-21 project | P08659 | purified FLuc, Km substrates, luminescence inhibition | Potency, µM (highest dose often 57.5 µM), without a hit: at the highest dose activity change, negative = inhibition, hits mostly inhibitors | 6.9% of 360,000 active | AID 588342;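 also: plate controls were vehicle for no effect and reference inhibitor for full effect; nearly all actives have a fitted effect of over 55% in size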
# Target sequence (P08659 whole entry, looked up): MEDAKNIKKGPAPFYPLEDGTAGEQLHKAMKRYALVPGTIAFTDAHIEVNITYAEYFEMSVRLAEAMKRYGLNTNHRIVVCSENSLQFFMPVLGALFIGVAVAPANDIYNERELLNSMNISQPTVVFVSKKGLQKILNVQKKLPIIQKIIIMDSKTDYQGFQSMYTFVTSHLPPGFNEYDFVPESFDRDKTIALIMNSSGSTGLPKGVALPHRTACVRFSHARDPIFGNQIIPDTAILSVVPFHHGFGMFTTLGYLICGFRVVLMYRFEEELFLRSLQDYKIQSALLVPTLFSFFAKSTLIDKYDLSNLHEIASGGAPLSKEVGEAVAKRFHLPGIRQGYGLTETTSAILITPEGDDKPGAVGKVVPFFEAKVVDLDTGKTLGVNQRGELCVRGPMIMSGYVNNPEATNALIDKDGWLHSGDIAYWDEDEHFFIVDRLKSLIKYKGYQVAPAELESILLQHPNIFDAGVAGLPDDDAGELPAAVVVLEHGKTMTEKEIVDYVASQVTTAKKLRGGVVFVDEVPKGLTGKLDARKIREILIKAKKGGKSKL
#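 Purified P. pyralis luciferase, 10 nM final, with Km-level 10 uM D-luciferin and 10 uM ATP in 50 mM Tris acetate pH 7.5, 10 mM Mg acetate, 0.01% Tween-20, 0.05% BSA; 6-point qHTS titration about 60 µM downward; luminescence read.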
# NPC1 promoter act: activators of NPC1 promoter | Potency, µM (top dose mostly 9.22 µM), without a hit: at the top dose activation, hits mostly activators | Huh7 NPC1 promoter luciferase reporter, 24 h | 2.4% of 320,000 active; also: % of control where 0% means no effect; nearly all actives have a fitted effect of over 60% in size
#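 Compounds in DMSO were transferred onto Huh7 NPC1-luciferase reporter cells pre-incubated 2 h; after 24 h at 37 °C, Amplite reagent was dispensed and luminescence recorded 10 min later.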
# SMN2 splice enh: enhancers of SMN2 splice variant expression | 2.8% of 210,000 active | Potency, µM (titrated, usually from 46.1 µM), inactives show at the highest dose activity change, positive = activation, usual class: activators | HEK293 SMN2-luciferase splicing reporter, luminescence, 30-36 h; also: % of control where 0% means no effect; nearly all actives have a fitted effect of over 55% in size
#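 HEK293 cells carry an SMN2 minigene-luciferase reporter in which exon 7 inclusion puts luciferase in frame. Cells were seeded at 2000 cells/well, attached for 10-12 hours, then exposed to compounds for 30-36 hours at 37C before ONE-Glo luminescence.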
# Starred values were filed as active, the others as inactive; u = inconclusive; x = not tested or not shown; [ ] = dose if it differs, or a comment. Calls follow the shape of the dose curve; as a rule, active = well fitted curve in the direction sought with a large enough effect; inconclusive = small, poorly fitted or top-dose-only effect, or another doubt; inactive = no such curve, though single readings can be large; an effect the other way counts as inactive or inconclusive. Potency is read from the fitted curve at half-maximal effect.
SMILES,ELG1 genotoxic,Rab9 prom act,KinaseGlo FLuc,FLuc modulator,NPC1 promoter act,SMN2 splice enh
CS(=O)(=O)c1cnc2c(-c3ccc(F)cc3)cnn2c1N,u,1.1µM*,-2%,2.4µM*,0.79µM*,u
Cn1cnnc1SCC(=O)Nc1ccc(C#N)cc1,x,x,x,-5%,x,1%
COc1ccc(Cc2nc3ccccc3n2C)cc1,0%,-2%,-1%,-10%,-2%,-15%
Clc1ccc(-n2ncc3c(NCCN4CCOCC4)ncnc32)cc1,3.7µM*,5%,-4%,6.7µM*,29%,-47%
O=C(CSc1nc2ccsc2c(=O)n1NC(=O)c1ccccc1)NCc1ccco1,7%,2%,-7%,-12%,-5%,-2%
CCN(C(=O)C1=COCCO1)c1nc2c(C)cccc2s1,21µM*,u,x,15µM*,29%,x
C=CCSc1nnc(NC(=O)C2=COCCO2)s1,u,2.2µM*,x,17µM*,4µM*,x
CCC1CSC(Nc2ccc(C(=O)/C=C/c3ccc(OC)c(OC)c3)cc2)=N1 (stereo unspecified),-17%,-19%,0%,24µM*,-15%,-59%
CCCn1c(=O)c2sccc2n2c(CCCC(=O)N3CCN(c4ccccc4)CC3)nnc12,x,x,x,-3%,x,x
O=C(Nc1scc(-c2ccccc2)c1C(=O)O)c1ccco1,u,29%,-3%,11µM*,17%,u
COc1ccc(OCC(=O)c2c(O)c3ccccc3oc2=O)cc1,9%,2%,1%,17µM*,0%,x
O=C1CNC(=S)N1c1nc(-c2ccccc2)cs1,u,2.8µM*,2%,2.7µM*,2.8µM*,11µM*
Cc1ccc(Cc2nc3ccccc3nc2SCC(=O)N2CCCc3ccccc32)cc1,x,x,x,-6%,x,x
CCCC(=O)C1=C(c2cccc(OC)c2)N(C(=O)CCC)n2c(C)nnc2S1,x,x,x,2%,x,x
CSc1ncccc1-c1nc2ccccc2[nH]1,11%,25%,-9%,21µM*,19%,-1%
Cc1ccc2nc(-c3cccc(NC(=O)c4ccc5c(c4)OCCO5)c3)oc2c1,12%,5%,-9%,9.5µM*,11%,-13%
Cc1nn(CC(=O)NCc2ccc(N(C)C)cc2)c(=O)c2nn(-c3ccccc3)c(C)c12,x,x,x,-1%,x,x
CCC(=O)Nc1ccc2oc(-c3cccc(C)c3)nc2c1,0.41µM*,0.28µM*,-11%,0.54µM*,0.11µM*,0.5µM*
Cc1cc(C(=O)Cn2cnc3ccccc3c2=O)c(C)n1C1CC1,5.2µM*,u,x,-15%,u,x
CCCNC(=O)c1oc2ccc3c(c2c1C)C=CC(C)(C)O3,u,3.5µM*,x,11µM*,u,x
Cc1cccc(N(C)C(=O)c2cc3cc4ccc(C)cc4nc3o2)c1,21µM*,13%,0%,15µM*,-3%,8.9µM*
Cc1ccc(/C(N)=N/OC(=O)CCC2CCCC2)cc1,11%,4%,2%,15µM*,-3%,22%
COCC(=O)/C=C1\Sc2ccccc2N1C,16%,0%,4%,-8%,1%,16%
Cc1ccc(C)c(OCC(=O)O/N=C(\N)c2cccnc2)c1,4%,11%,x,-18%,-1%,x
COc1ccc(CNC(=O)c2cccn2-c2nnc(N3CCCC3)s2)c(OC)c1,x,x,x,-10%,x,x
SMILES,ELG1 genotoxic,Rab9 prom act,KinaseGlo FLuc,FLuc modulator,NPC1 promoter act,SMN2 splice enh
COc1ccc(-c2nn(-c3cccc(F)c3)c3c2cnc2cc(OC)c(OC)cc23)cc1,x,x,x,-3%,x,x
O=C(COc1ccccc1C(=O)c1cnn(-c2ccccc2)c1)Nc1ccccc1,5%,u,-8%,1.5µM*,26%,25µM*
COc1cccc(/C=C2\CCC(C3CCCC3)C2=O)c1 (stereo unspecified),u,u,x,1.7µM*,u,x
Cc1cc(C)cc(-n2ccnc2SCC(=O)Nc2ccc3c(c2)OCO3)c1,x,x,x,-15%,x,x
Cc1nnc2ccc(N3CCCCC3)nn12,u,8%[1.84 µM],x,-3%,-3%,x
COc1ccc2c(c1)c1c(c(=O)n(-c3ccccc3C)c(=O)n1CC(=O)N1CCCC1)n2C,x,x,x,-6%,x,x
Cc1cccc(NC(=O)C2CCCN2S(=O)(=O)c2ccc3nc(-c4ccccc4)[nH]c3c2)c1 (stereo unspecified),x,x,x,-14%,x,x
Clc1cccc(/C=N/Nc2nnc(Cl)c3ccccc23)c1,9%,21%,-6%,u,u,12%
O=C(c1cc(-c2cccc(O)c2)on1)N1CCCCCC1,13µM*,-1%,x,8.5µM*,u,x
COc1cccc(-c2nn(-c3ccccc3)cc2CO)c1,x,x,5%,13µM*,x,6%
COc1ccc(-c2cc(C(=O)N3CCN(c4ccccn4)CC3)c3ccccc3n2)cc1,-1%,2.8µM*,x,0.67µM*,u,x
Cc1nn(-c2ccccc2)c(Cl)c1/C=N/Nc1ccc(Cl)c(C(=O)O)c1,0.18µM*,0.079µM*,-5%,0.6µM*,0.089µM*,0.45µM*
CCOC(=O)N/N=C\c1ccc([N+](=O)[O-])s1,-15%,19%,2%,-9%,3%,-33%
O=C(COc1ccc(Br)cc1)Nc1ccc(NC(=O)c2ccccc2)cc1,17%,18%,x,0%,24%,x
Cc1ccnc(NC(=O)c2ccc(NC(=O)CC3SC(N4CCCC4)=NC3=O)cc2)c1 (stereo unspecified),8%,22%,x,-16%,15%,x
COC(=O)c1ccccc1NC(=O)c1cc2ccccc2o1,-1%,u,x,13µM*,u,x
COc1ccc(CC(=O)Nc2ccc(S(=O)(=O)Nc3nccs3)cc2)cc1,13%,1%,x,1%,-2%,x
COc1ccc(/C=C2\COc3ccccc3C2=O)cc1OC,-14%,0%,3%,13µM*,0%,-11%
O=C(CSc1nnc(-c2ccccc2)o1)Nc1ccccc1F,u,0.0032µM*,0%,-12%,23%,0.79µM*
CCc1ccccc1NC(=O)N(C)CCc1c(C)nn(C)c1C,x,x,x,1%,x,-3%
COc1ccc2nc(N3C(=O)/C(=C/c4ccc(Cl)cc4)NC3=S)sc2c1,-7%,2%,-1%,17µM*,1%,-9%
CCc1nn2cc(-c3ccccc3)nc2s1,x,0.13µM*,10µM*,0.48µM*,0.11µM*,1.4µM*
CCNc1nc(N)c(C(=O)c2ccc(Cl)s2)s1,u,3.5µM*,-3%,9.5µM*,u,20µM*
CCOC(=O)c1cccc(NC(=O)CSc2ncc3c(n2)-c2ccc(Cl)cc2N(Cc2ccccc2)S3(=O)=O)c1,x,x,x,-7%,x,x
Cc1ccc(C(=O)Nc2nc(-c3cc(Cl)sc3Cl)cs2)cc1,6%,-11%,-3%,9.5µM*,-1%,-69%
Cc1ccc2c(COC(=O)c3ccccc3Br)cc(=O)oc2c1,15µM*,3%,x,2.7µM*,u,x
Cc1cccc(NC(=O)c2oc3ccccc3c2NC(=O)Cc2coc3cc(C)cc(C)c23)c1,x,x,x,1%,x,9%
